Results published in the OligoGym collection.

These sequences were tested against HIST1H4B (assay: pooled miR-30 sensor sort-seq; sequence = guide strand). Conditions: shRNA.
Note: reference of the scale not given here.

**Q.** For TCCTTGACGCTTGAGCGCGTAA, which sensor-assay potency score (higher = more potent) is on record?
**A.** -1.7

**Q.** TGACAGTCTTGCGCTTGGCGTG was tested. Which sensor-assay potency score (higher = more potent) did it give?
**A.** -1.49

**Q.** With TTATCCCGCAGCACTTTTCGGT as the sequence, how does the sensor-assay potency score (higher = more potent) read?
**A.** -0.874

**Q.** Which sensor-assay potency score (higher = more potent) does the source give for TAAACCACATCCATGGCAGTGA here?
**A.** 0.196

**Q.** For ATCCATGGCAGTGACAGTCTTG, which sensor-assay potency score (higher = more potent) is on record?
**A.** -0.826

**Q.** TATCCCGCAGCACTTTTCGGTG was tested. Which sensor-assay potency score (higher = more potent) did it give?
**A.** -1.57

**Q.** AATCAAACCGGAAATTCGCTTA was tested. Which sensor-assay potency score (higher = more potent) did it give?
**A.** 0.0174

**Q.** For TACCCAAACCTTTACCGCCTTT, which sensor-assay potency score (higher = more potent) is on record?
**A.** -0.866

**Q.** How did the sensor-assay potency score (higher = more potent) turn out when TCTCCTCATAAATCAAACCGGA was run?
**A.** -1.02

**Q.** How did the sensor-assay potency score (higher = more potent) turn out when AACACCTTGAGAACGCCACGAG was run?
**A.** -0.445

**Q.** TTGGATGTTATCCCGCAGCACT was tested. Which sensor-assay potency score (higher = more potent) did it give?
**A.** -1.27

**Q.** For TTTGGTGATGCCTTGGATGTTA, which sensor-assay potency score (higher = more potent) is on record?
**A.** 0.361

What follows are sequences tested against HIST1H4G in the same assay as above. Conditions: shRNA.

**Q.** TTATCGCTCAGTACCTTGCGAT was tested. Which sensor-assay potency score (higher = more potent) did it give?
**A.** -0.526

**Q.** With TTTGAGCACGTAGACCACGGCC as the sequence, how does the sensor-assay potency score (higher = more potent) read?
**A.** -0.756

**Q.** Which sensor-assay potency score (higher = more potent) does the source give for ACATTTTCCAGGAACACCTTGA here?
**A.** -0.0469

**Q.** For TATCGCTCAGTACCTTGCGATG, which sensor-assay potency score (higher = more potent) is on record?
**A.** -1.74

**Q.** ACACCTTGAACACCCGGCGGGT was tested. Which sensor-assay potency score (higher = more potent) did it give?
**A.** -1.05

**Q.** How did the sensor-assay potency score (higher = more potent) turn out when AATATTATCGCTCAGTACCTTG was run?
**A.** -1.22

**Q.** With TACCAGATCACATTTTCCAGGA as the sequence, how does the sensor-assay potency score (higher = more potent) read?
**A.** -0.129

**Q.** How did the sensor-assay potency score (higher = more potent) turn out when ATATTATCGCTCAGTACCTTGC was run?
**A.** -0.774

**Q.** Which sensor-assay potency score (higher = more potent) does the source give for AACACCTTGAACACCCGGCGGG here?
**A.** -0.571

**Q.** For AGGAACACCTTGAACACCCGGC, which sensor-assay potency score (higher = more potent) is on record?
**A.** -0.945

**Q.** With TTGAGCACGTAGACCACGGCCA as the sequence, how does the sensor-assay potency score (higher = more potent) read?
**A.** -0.24

**Q.** How did the sensor-assay potency score (higher = more potent) turn out when ATTATCGCTCAGTACCTTGCGA was run?
**A.** -0.081
